# Source: PubChem (National Center for Advancing Translational Sciences (NCATS))
# Compounds with a hit are over-represented: about 12% of the library has one in this group of screens.
# HP1b chromo inh: HTS for Inhibitors of HP1-beta Chromodomain Interactions with Methylated Histone Tails. AlphaScreen HP1-beta / biotin-H3K9me3 peptide binding. Potency, µM (top dose mostly 114 µM), usual class: inhibitors. 390,000 compounds, 0.56% hits. AID 540317, 2011; further: nearly all actives have a fitted effect of over 70% in size
#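 Compound inhibition of the preformed complex between 50 nM HP1-beta and 50 nM biotinylated H3K9me3 peptide was read by AlphaScreen. Buffer was PBS pH 7.4 with 0.01% Tween-20. Incubations ran 30 min at room temperature, with 10 ug/mL donor/acceptor beads.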
# G9a block: qHTS Assay for Inhibitors of Histone Lysine Methyltransferase G9a; 350,000 compounds, 8.8% hits; Histone-lysine N-methyltransferase EHMT2 (Homo sapiens), Q96KQ7; AID 504332, 2011; Potency, µM (top dose mostly 102 µM), most hits filed as inhibitors; G9a H3K9 monomethylation, AlphaScreen, 2 h; further: nearly all actives have a fitted effect of over 75% in size
#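 Using a bead-based AlphaScreen, monomethylated H3K9 product from 2 h room-temperature reactions (G9a 20 nM, peptide 500 nM, SAM 20 uM) was detected with 0.5 ug/mL rabbit anti-H3K9me1 antibody.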
# PLK1 PBD inh: qHTS for Inhibitors of PLK1-PDB (polo-like kinase 1 - polo-box domain): Primary Screen; 360,000 compounds, 2.8% hits; Plk1 PBD binding of FITC phosphopeptide, fluorescence polarization; Potency, µM, actives largely listed as inhibitors; Serine/threonine-protein kinase PLK1 (Homo sapiens), P53350; further: series mostly up to about 57 µM; nearly all actives have a fitted effect of over 65% in size
# JMJD2A Tudor inh: qHTS Assay for Inhibitors of JMJD2A-Tudor Domain | Potency, µM (doses to about 114 µM), usual class: inhibitors | Lysine-specific demethylase 4A (Homo sapiens), O75164 | AlphaScreen JMJD2A-Tudor / H3K4me3 peptide binding | AID 504339, 2011 | 390,000 compounds, 4.4% hits; further: nearly all actives have a fitted effect of over 50% in size
# PI5P4Ka inh: qHTS for Inhibitors of phosphatidylinositol 5-phosphate 4-kinase (PI5P4K); 330,000 compounds, 1.2% hits; PI5P4Kalpha enzyme, ADP-Glo luminescence, 60 min; stronger effect = lower value; max response, %; Phosphatidylinositol 5-phosphate 4-kinase type-2 alpha (Homo sapiens), P48426; active means max response of -50% or lower; inconclusive means between -30% and -50%; inactive means -30% or higher; further: value at the top dose of about 77 µM
#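 ADP-Glo luminescence end-point after a 60 min room-temperature kinase reaction. PI5P4Kalpha and substrate in HEPES pH 7.4 buffer with EGTA, 0.1% CHAPS and 5% DMSO; ATP at 5 microM final.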
# BAZ2B inh: qHTS Assay for Inhibitors of BAZ2B; 360,000 compounds, 4.4% hits; AID 504333, 2011; Potency, µM (titrated, usually from 114 µM), hits mostly inhibitors; AlphaScreen BAZ2B-H3K14Ac peptide displacement; further: nearly all actives have a fitted effect of over 60% in size
#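 BAZ2B (50 nM) with biotin-H3(5-23)K14Ac peptide (50 nM) in PBS pH 7.4, 0.01% Tween-20, preformed 30 min, then compound 30 min at room temperature; top concentration 110uM. AlphaScreen streptavidin donor/nickel chelate acceptor beads (10 ug/mL final), 20 min dark, signal read.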
# Hits are given with their value; – = inactive; ? = inconclusive; · = not tested or not shown; [ ] = remark or other dose. Unless noted, the call rests on the fitted dose curve; in most records, active means well fitted curve in the direction sought with a large enough effect; inconclusive means small, poorly fitted or top-dose-only effect, or another doubt; inactive means no such curve, though single readings can be large; an effect the other way counts as inactive or inconclusive.
SMILES,HP1b chromo inh,G9a block,PLK1 PBD inh,JMJD2A Tudor inh,PI5P4Ka inh,BAZ2B inh
Cc1ccc(C(=O)NC(C)c2nnc(SCC(=O)NC3CCCC3)n2C)cc1 (stereo not drawn),–,–,–,–,–,–
CCc1noc(-c2ccc(N3CCCCC3)c([N+](=O)[O-])c2)n1,–,–,·,–,·,–
NC(=O)CSC1=N/C(=C\c2ccco2)C(=O)N1c1ccc(OC(F)F)cc1,–,?,–,?,?,–
Cc1sc2nc(CSc3nnc(Cc4cccs4)n3C3CCCCC3)[nH]c(=O)c2c1C,–,45µM,–,–,–,–
C[C@H](NC(=O)c1nc[nH]c1C(=O)NCCCCCN)C(=O)OC(C)(C)C,–,–[2.33 µM],–,56µM,–,50µM
O=c1cc(-c2ccccc2)nc2nc(SCc3ccccc3)[nH]n12,–,–[12.7 µM],–,?,?,79.4µM
Cc1ccc(/C=C2\SC(=S)N(NS(=O)(=O)c3ccc(C)cc3)C2=O)cc1,–,·,27µM,?,–,50µM
Cc1ccc(S(=O)(=O)NC2CC3CCC2C3)cc1 (stereo not drawn),–,·,–,–,–,·
Cc1cc(N2CCN(c3ccccc3Cl)CC2)n2cc(-c3ccccc3)nc2n1,–,50µM,–,?,–,?
Cn1c(=O)c2cc(NC(=S)NCc3ccccc3F)ccc2n1Cc1cccc(C(F)(F)F)c1,·,·,–,·,–,·
CCN1CCN(C(=O)c2cnn(-c3ccc(F)cc3)c2-n2cccc2)CC1,–,–,·,–,·,–
COc1ccccc1CNC(=O)/C(C#N)=C/c1ccc(OC)c(OC)c1OC,–,–,–,–,–,–
Cn1cnnc1SCC(=O)Nc1sc2c(c1C#N)CCCCC2,–,13µM,–,–,·,–
O=C(Nc1cc(S(=O)(=O)N2CCCC2)ccc1OCC(F)(F)F)c1ccncc1,·,·,–,·,–,·
COC/C=C/C1=CC2=CC(=O)C(C)(OC(=O)c3cnc4ccccc4n3)C(=O)C2=CN1c1ccccc1 (stereo not drawn),–,–,–,?,-69,–
CC(=O)Oc1cccc(N2C(=O)C3C(C2=O)C2C=CC3C23CC3)c1 (stereo not drawn),–,45µM,–,–,·,–
CC(=O)OCC[n+]1c(C)n(-c2ccccc2)c2ccc(Cl)cc21,–,50µM,–,?,–,–
CCc1ccc(-n2nc3cc(C)c(NC(=O)c4cc(OC)cc(OC)c4)cc3n2)cc1,–,5.6µM,·,–,·,?
Cc1nc2sc3c(c2c(=O)[nH]1)CCC3,–,–[12.7 µM],–,–,·,–
Cc1ccc(OCCNCc2ccccc2)c(C)c1,?,14µM,–,1µM,–,?
COc1ccc(-c2noc3c2-c2nc(-c4ccccc4F)sc2CC3)cc1,–,22µM,–,–,–,–
O=S1(=O)C2CC3CCC2(CN1Cc1ccccc1)O3 (stereo not drawn),–,·,·,–,·,·
CCOC(=O)c1cnc2c(C)cc(Cl)cc2c1NCCCN1CCOCC1,–,–,–,–,–,–
COC(=O)c1c(NC(=O)c2ccccc2)sc2c1CC(C)(C)OC2,–,–,–,–,·,–
CCc1cc(=O)oc2cc(C)c(CN3CCCC(C)C3)c(O)c12 (stereo not drawn),–,?,?,35.5µM,·,22.4µM
SMILES,HP1b chromo inh,G9a block,PLK1 PBD inh,JMJD2A Tudor inh,PI5P4Ka inh,BAZ2B inh
O=C(O)Cc1sc(-c2ccccc2)nc1-c1ccccc1,–,?,–,–,–,–
CC(=O)NNC(=S)Nc1cc(S(=O)(=O)N(C)C)ccc1C,–,–,–,–,–,–
O=C(c1ccccc1)N1N=C(c2ccc(F)cc2)CC1(O)C(F)(F)F (stereo not drawn),–,?,–,–,–,–
COc1ccc(CCN2C(=O)CC(Cc3ccc(C)cc3)C2=O)cc1OC (stereo not drawn),–,–[0.501 µM],12µM,10µM,-69,–
CC(C)C[C@H](N)CSSC[C@@H](N)CC(C)C,·,16µM,·,·,·,·
COc1cc(/C=C2\C(=O)NN(c3ccccc3)C2=O)cc([N+](=O)[O-])c1O,?,15.8µM,?,89.1µM,-69.7,56.2µM
Cc1ccc(OCC(=O)N2CCCC(CCC(=O)N(C)CCc3ccccn3)C2)cc1 (stereo not drawn),–,–[0.501 µM],–,–,–,–
Cc1cccc(-n2cnc(C(=O)NNC(=S)Nc3ccc(Cl)cc3)c2)n1,–,8.9µM,–,35µM,–,11µM
CCn1nc(C)c(Br)c1C(=O)Sc1ccccc1Cl,–,–,13µM,–,–,–
COc1ccc([N+](=O)[O-])cc1NC(=S)Nc1ccccc1,–,?,–,–,–,–
COc1ccc2sc(-c3ccccc3OC)c(C#CCCO)c2c1,–,–[0.501 µM],–,–,–,79µM
N#Cc1c(NC(=O)C2CC2)sc2c1CCCCC2,–,89µM,–,–,–,–
Cc1cnc(C(=O)OCC(=O)NC(=O)c2ccccc2)cn1,–,45µM,–,–,–,?
Cc1c(C(=O)OCc2nc3ccsc3c(=O)[nH]2)oc2ccccc12,–,–[12.7 µM],–,–,–,–
Cc1cc(=O)n2[nH]c(SCc3ccccc3)nc2n1,–,–,–,–,–,–
COc1ccc(CCNC(=O)c2ccc(NC(=O)CC3SC(N4CCCCC4)=NC3=O)cc2)cc1 (stereo not drawn),–,·,–,–,–,·
Cc1nc(Nc2ccc(Cl)cc2)c2oc3ccccc3c2n1,–,–[0.501 µM],26.7µM,?,–,–
CC(=O)Oc1ccc(C23CC4CC(CC(C4)C2)C3)cc1C(=O)O,·,–,·,·,·,–
O=c1cc2nc(-c3ccccc3F)nc(SCc3ccc(Br)cc3)n2[nH]1,–,–,·,?,·,50.1µM
CC(C)N(C(=O)CSc1nnc(C2CC2)n1C1CC1)c1ccccc1,–,50.1µM,–,–,–,–
